IMPase inh = IMPase inhibition in cells | P97697 | CHO-M1 cells, IP1 accumulation, HTRF TR-FRET ratio | inhibition (IP1 accumulation), % at 46.1 µM | 120,000 tested, under 10 active | AID 901; active means well fitted curve in the direction sought with a large enough effect in the signal ratio, not every such curve was filed as active; inconclusive means small, poorly fitted or top-dose-only effect, or a change in a side signal; inactive means no such curve, though single readings can be large or run the other way; the % refers to the signal ratio;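 further: cells stimulated with carbachol in lithium chloride buffer; plate controls were DMSO basal wells for no effect and reference inhibitor wells for full effect; higher means more IMPase inhibition seen as more IP1 and lower FRET ratio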
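Elevated IP1 in lysates lowers TR-FRET signal (665/620 ratio and 620 channel reported). Cells were CHO-M1, given carbachol (50 uM as added) plus 50mM LiCl, pH 7.4, 30 min, 37C; compounds titrated up to 46 uM; AC50 by Hill equation.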
HTT aggregate = reduces HttQ103-GFP aggregates in PC12 cells | PC12 HttQ103-GFP aggregates, Acumen cytometry, 40 h | 1.1% of 220,000 active | AID 1688 | Potency, µM (highest dose often 46.1 µM), for the others: at the highest dose activity change, negative = inhibition, actives largely listed as inhibitors; further: potency means the concentration at half of the fitted maximal effect; on the % scale 0 is the no-effect control and ±100 the full control effect; nearly all actives have a fitted effect of over 60% in size
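Read-out: GFP aggregate count by laser scanning cytometer (488 nm excitation, 500-530 nm emission, 1–25 µm objects >6 SD above background). Cells: PC12, inducible HTTex1-Q103-GFP, 100 nM tebufenozide; compounds titrated.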
ALDH1A1 inh = ALDH1A1 (human) enzyme inhibition; P00352; Purified ALDH1A1, NADH fluorescence, propionaldehyde substrate; Potency, µM (highest dose often 75.3 µM), without a hit: top-dose activity, negative = inhibition, hits mostly inhibitors; 7.3% of 220,000 active; AID 1030; active means well fitted inhibition curve with a large enough effect, not every such curve was filed as active; inconclusive means small, poorly fitted or top-dose-only effect, or another doubt; inactive means no such curve, though single readings can be large or run the other way;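 further: potency means the concentration at half of the fitted maximal effect; plate controls were no enzyme wells and a reference inhibitor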
Target sequence (P00352 whole entry, looked up): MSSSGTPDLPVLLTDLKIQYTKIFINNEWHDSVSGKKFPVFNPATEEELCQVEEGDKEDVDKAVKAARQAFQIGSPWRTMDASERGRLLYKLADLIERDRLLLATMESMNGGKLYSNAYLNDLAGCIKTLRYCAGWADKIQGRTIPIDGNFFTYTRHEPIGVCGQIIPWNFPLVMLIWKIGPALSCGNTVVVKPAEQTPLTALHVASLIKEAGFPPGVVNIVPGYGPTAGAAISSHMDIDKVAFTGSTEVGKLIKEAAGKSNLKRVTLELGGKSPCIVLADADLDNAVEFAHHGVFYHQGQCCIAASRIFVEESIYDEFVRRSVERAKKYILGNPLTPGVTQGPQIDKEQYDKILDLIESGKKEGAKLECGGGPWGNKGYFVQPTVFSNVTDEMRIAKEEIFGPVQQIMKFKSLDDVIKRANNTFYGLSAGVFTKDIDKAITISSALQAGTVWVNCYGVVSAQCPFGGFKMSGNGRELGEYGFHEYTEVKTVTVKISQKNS
HPGD inh = blocks human HPGD enzyme activity | purified HPGD, NADH fluorescence kinetic, PGE2 substrate | Potency, µM, inactives show at the highest dose activity change, negative = inhibition, most hits filed as inhibitors | 4.3% of 150,000 active | AID 894; active means well fitted inhibition curve with a large enough effect, not every such curve was filed as active; inconclusive means small, poorly fitted or top-dose-only effect, or another doubt; inactive means no such curve, though single readings can be large or run the other way; further: potency means the concentration at half of the fitted maximal effect; on the % scale 0 is the no-effect control and ±100 the full control effect
Target sequence (P15428 whole entry, looked up): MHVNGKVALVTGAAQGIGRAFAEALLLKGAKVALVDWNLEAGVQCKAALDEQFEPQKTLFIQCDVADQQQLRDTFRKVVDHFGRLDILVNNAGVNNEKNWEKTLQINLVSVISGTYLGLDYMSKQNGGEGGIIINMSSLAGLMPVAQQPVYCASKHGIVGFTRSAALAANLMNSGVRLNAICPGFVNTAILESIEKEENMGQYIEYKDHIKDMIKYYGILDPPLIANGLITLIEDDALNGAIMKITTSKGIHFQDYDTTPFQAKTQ
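20 nM HPGD preincubated 15 min at room temperature with compound in 50 mM Tris-HCl pH 8, 0.01% Tween 20. Started with 1 mM NAD+ and 30 uM prostaglandin E2; NADH fluorescence (360/450 nm) read 5 times over 30-s intervals, last minus first.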
IMPase Li inh = IMPase inhibition in cells with lithium potentiation; CHO-M1 cells, IP1 TR-FRET (IP-One), carbachol + lithium; Potency, µM (series often up to 59.4 µM), inactives show top-dose activity, negative = IMPase inhibition, actives largely listed as inhibitors; 0.35% of 210,000 active;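 further: IP1 builds up when IMPase is blocked and the TR-FRET signal falls; potency means the concentration at half of the fitted maximal effect; plate controls were basal vehicle for no effect and high inhibitor control for full effect; nearly all actives have a fitted effect of over 50% in size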
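Steps: plate 2000 CHO-M1 cells per well and culture 16–30 h; add compound and lithium; incubate 30 min, 37C; add d2-IP1 tracer and Eu cryptate anti-IP1 antibody in lysis buffer; read after 10 min at room temperature.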
HTT ATP protect = protects HTT-Q103 PC12 cells, measured by ATP; PC12 HTT-Q103 induced, cytoprotection, ATP luminescence, 40 h; Potency, µM (highest dose often 56.4 µM), for the others: cytoprotection (ATP increase), usual class: activators; 0.14% of 230,000 active; AID 1471; further: potency means the concentration at half of the fitted maximal effect; % of control where 0% means no effect; nearly all actives have a fitted effect of over 45% in size
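Compounds added alongside 100 nM tebufenozide, which induces toxic Q103 huntingtin exon 1-GFP in stable PC12 cells; surviving cells quantified by luminescent ATP measurement. Medium: phenol red-free DMEM, 5% equine and 5% calf serum.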
* = called active by the depositor; ? = inconclusive; . = not tested or not shown; [ ] = another dose, or the depositor's remark. A selection: hits, their analogues and other compounds. The true share with any hit is near 9.4%. Unless noted, the call rests on the fitted dose curve; in most records, active means well fitted curve in the direction sought with a large enough effect; inconclusive means small, poorly fitted or top-dose-only effect, or another doubt; inactive means no such curve, though single readings can be large; an effect the other way counts as inactive or inconclusive.

SMILES	IMPase inh	HTT aggregate	ALDH1A1 inh	HPGD inh	IMPase Li inh	HTT ATP protect
CCOc1ccc(C(=O)N2CCCC2)cc1	2	-18%	-1%	7.9µM*	2%	17%[10 µM]
COc1ccc(C(=O)NN/C(C)=C/C(=O)C(F)(F)C(F)(F)C(F)(F)F)cc1	.	11µM*	-3%	-14%	-5%	41%[10 µM]
CCc1nnc(NS(=O)(=O)c2ccc(N=Cc3c(C)[nH]n(-c4ccc(C)c(C)c4)c3=O)cc2)s1	-1	6%	11µM*	16µM*	6%	-30%[10 µM]
O=C(O)c1ccccc1-c1ccccc1C(=O)c1ccccc1	.	.	-9%[13.5 µM]	-10%	3%	1%[10 µM]
COc1ccc2nccc(SCC(=O)O)c2c1	.	.	5%[13.5 µM]	-12%	5%	1%[10 µM]
CN(C)S(=O)(=O)c1cccc(NC(=S)Nc2cccc3cnccc23)c1	.	?	7.9µM*	.	.	-70%[10 µM]
Cc1ccc(C(=O)CC2(O)C(=O)N(Cc3ccccc3)c3ccccc32)c(C)c1 (stereo not drawn)	8	.	.	.	.	.
CCOC(=O)C1=C(C)N(C)C(=S)NC1c1ccc(Cl)cc1 (stereo not drawn)	10	20µM*	-1%	-4%	13%	.
O=C(NC(=S)Nc1ccc2[nH]ncc2c1)c1ccccc1	1	-8%	10µM*	?	13%[38.3 µM]	6%
CC(C)CNC(=O)c1cc([N+](=O)[O-])ccc1N1CCCCC1	.	17%	0%	-9%	12%	19%[10 µM]
O=C(Nc1ccccc1)N(O)c1ccc(Cl)cc1	-4	4%	1µM*	-28%	23%[38.3 µM]	1%[10 µM]
COc1ccc(-c2n[nH]c(=S)n2-c2ccc3c(c2)OCCO3)cc1	.	28%	-9%	25µM*	-8%	.
Cc1cc(-c2ccco2)n(-c2ccccc2)n1	5	19%	1.4µM*	32µM*	4%[38.3 µM]	-14%[0.074 µM]
O=C(CSc1nc2ccccc2c(=O)n1-c1ccccc1)NCc1ccco1	15	-10%	4.5µM*	-25%	?	-3%[10 µM]
COc1ccc(-c2nc3cnc(N(C)C)nc3n(C)c2=O)cc1	.	.	?	.	-4%	-37%
Cc1ccc(C)c(NS(=O)(=O)c2cc(C(=O)O)ccc2Cl)c1	.	.	-4%	-5%	.	.
Cn1nc(-c2ccccc2)c(N2CCCCC2)cc1=O	.	11%[9.22 µM]	28µM*	.	3%	-20%
Cc1c(N2C(=O)/C(=C/C3CC=CCC3)SC2=S)c(=O)n(-c2ccccc2)n1C (stereo not drawn)	.	-19%[9.22 µM]	.	.	.	5%[10 µM]
CC(C)NC(=O)N1CCC2(CC1)CCN(S(=O)(=O)c1ccccc1)CC2	.	.	-5%	-8%	4%	12%
O=C(NCCCN1CCN(c2ccc(F)cc2)CC1)Nc1ccccc1Cl	5	.	.	.	.	.
O=C(O)c1ccc2c(c1)C(=O)/C(=C\c1ccco1)C2=O	.	0%	?	.	13%	25%[10 µM]
CCOC(=O)C1CCN(C(=S)Nc2ccc(S(N)(=O)=O)cc2)CC1	.	-18%	15µM*	28µM*	11%	17%[10 µM]
Cc1ccc(NC(=O)/C(Cl)=C\c2ccccc2)cc1	3	-26%	4µM*	-22%	13%[38.3 µM]	-33%
CC12CN3CC(C)(CN(C1)C31C(=O)N(Cc3ccccc3)c3ccccc31)C2=O (stereo not drawn)	-3	14%	7.9µM*	4%	-8%[38.3 µM]	10%
O=C(C1=C(O)C(=O)N(CCN2CCOCC2)C1c1ccccc1)c1cccs1 (stereo not drawn)	.	.	.	.	.	-21%
SMILES	IMPase inh	HTT aggregate	ALDH1A1 inh	HPGD inh	IMPase Li inh	HTT ATP protect
CCc1ccc(/C=C/C(=O)c2c(C)cc(C)[nH]c2=O)cc1	7	25µM*	9%	-8%	17%[38.3 µM]	9%[10 µM]
Cc1cccc(NC(=O)Cn2cnc3c(oc4ccccc43)c2=O)c1	.	22%	1%	.	-10%	.
COc1ccc(C(c2nnnn2CCc2ccccc2)N2CCN(C3CCCC3)CC2)cc1 (stereo not drawn)	14	6%	-6%	.	.	-15%[10 µM]
O=C1C(=Nc2cccc(Cl)c2)CC(c2ccc(Cl)cc2)N1c1cccc(Cl)c1 (stereo not drawn)	.	14%[9.22 µM]	?	.	.	43%[10 µM]
CC(=O)c1cccc(NC(=O)Nc2cccs2)c1	-10	13µM*	-5%	-11%	9%[38.3 µM]	-12%
CN1/C(=C\C(=O)C[n+]2ccc(C(=O)c3ccccc3)cc2)C(C)(C)c2ccccc21	.	13µM*	-6%	.	15%	-18%[10 µM]
CCOC(=O)C1CCN(C(=S)Nc2ccc(C)cc2)CC1	.	10%	4%	.	-1%	1%
CN(Cc1ccco1)C(=O)C(Cc1ccccc1)NS(=O)(=O)c1ccc2c(c1)CCC(=O)N2 (stereo not drawn)	-2	8%	25µM*	-6%	?	-21%
COc1ccccc1/C=C/C=N/NC(=O)c1ccc2nc[nH]c2c1	.	14%	-6%	.	4%	-42%
COC(=O)c1ccc2nc(C)c(C)nc2c1	1	19%	6%	-9%	13%[38.3 µM]	-2%
O=C(CSc1nnc(Cn2nnc3ccccc32)o1)N(Cc1ccc(F)cc1)c1ccccc1	7	13µM*	?	-14%	13%[38.3 µM]	28%[10 µM]
OCCN(CC(O)Cn1ccc2ccccc21)CC(O)Cn1ccc2ccccc21 (stereo not drawn)	6	8%	28µM*	-4%	-1%[38.3 µM]	-25%
CCCC(=O)NCCc1ccc(S(N)(=O)=O)cc1	-4	-1%	4.5µM*	-12%	27%[38.3 µM]	21%
Cc1cc(N2C(=O)C(O)=C(C(=O)c3ccc(C)o3)C2c2cccs2)no1 (stereo not drawn)	?	1%	22µM*	28µM*	10µM*	-1%[0.074 µM]
CC(C)CCn1c(-c2nonc2N)nc2ccccc21	-2	11µM*	-8%	-12%	9%	-3%[10 µM]
CC1CC(OC(=O)C(O)c2ccccc2)CC(C)(C)C1 (stereo not drawn)	.	-9%	3%	-6%	16%	-58%
CCOC(=O)C1(Cc2ccc(OC)cc2)CCN(C(=O)Cn2cnnn2)CC1	.	-12%[9.22 µM]	-1%	.	0%	1%[10 µM]
COc1ccccc1C(=O)NC(=Nc1nc2ccccc2o1)NC(=O)c1ccccc1OC	5	10µM*	-5%	-24%	45%[38.3 µM]	-18%[10 µM]
CC1(C)CC(=O)C2=C(C1)N(c1cccnc1)C(N)=C(C#N)C2c1cccs1 (stereo not drawn)	.	-5%	22µM*	-26%	8%	.
CC(=O)c1cccc(NC(=S)NC(=O)c2ccccc2Cl)c1	.	12%	?	20µM*	7%	13%[10 µM]
C/C(Cl)=C\Cn1c(O)c(N=NC(N)=S)c2ccccc21	.	-20%[9.22 µM]	1µM*	.	17%	-45%[10 µM]
CN1CCN(c2ncnc3ccc(-c4cccc(C#N)c4)cc23)CC1	.	.	10µM*	.	31%	-23%
CCCc1cc2c(n1Cc1cc(F)cc(F)c1)C(C)C1CN(C(=O)c3ccccc3)C(C)(C(=O)OC)C21 (stereo not drawn)	.	.	-2%	-12%	5%	1%
Cc1ccccc1Nc1oc(-c2ccccc2)nc1-c1cccs1	.	.	1%	-12%	21%	-15%
